# According to PubChem BioAssay (EPA / NIEHS):
# Results filed as inconclusive are left out. The source holds several records for some structures; these can differ, active in one and inactive in another. Activity calls are given as the source filed them. Rule for the calls: active = hit-call score of the fitted dose curve at least 0.9, where 1 is the maximum; inconclusive = response in the unintended direction; inactive = score below 0.9.
# Read-out: xenobiotic metabolism (CYP1A1), CYP1A1 (gene 1543)
# Assay: CLD_CYP1A1_24hr: CellzDirect (CLD) Gene Expression Assay for xenobiotic metabolism (CYP1A1) at 24 hours (AID 2283673)
# Experimental: CLD_24hr is a cell-based, multiplexed-readout assay that uses hepatocyte, a human liver primary cell, with measurements taken at 24 hours after chemical dosing in a 96-well plate.CLD_CYP1A1_24hr is one of 16 assay component(s) measured or calculated from the CLD_24hr assay. It is designed to make measurements of mRNA induction, a form of inducible reporter, as detected with chemiluminescence signals by Quantitative Nuclease Protection Assay (qNPA) technology.Data from the assay component CLD_CYP1A1_24hr was analyzed at the endpoint, CLD_CYP1A1_24hr, in the positive analysis fitting direction relative to DMSO as the negative control and baseline of activity. Using a type of inducible reporter, gain-of-signal activity can be used to understand changes in the reporter gene as they relate to the gene CYP1A1. Furthermore, this assay endpoint can be referred to as a primary readout. To generalize the intended target to other relatable targets, this assay endpoint is annotated to the cyp intended target family, where subfamily is xenobiotic metabolism.
# Human hepatocyte cultures were treated daily for two consecutive days with fresh dosing solutions containing appropriate concentrations of the 320 ToxCast chemicals (chemical identities were blinded to CellzDirect and other ToxCast collaborators), vehicle control (0.2% DMSO), and positive control inducers as summarized in Table 1. Due to the large number of treatment groups and chemicals examined, the ToxCast chemicals were divided into two groups (spanning two independent cultures of hepatocytes from separate donor preparations (Hu778: ToxCast plates 1 and 2; Hu776: ToxCast plates 3 and 4). Each preparation of human hepatocyte cultures was treated with respective vehicle control, medium only control, set of six positive controls/reference chemicals for the five hepatic receptor pathways, and a subset of eight of the ToxCast chemicals (indoxacarb, pyrithiobac-sodium, norflurazon, cyhalofop-butyl, methomyl, thiram, acetochlor, and propiconazole). These replicate data, coupled with internal replicates designed within the blinded ToxCast chemical library, provided additional data to evaluate interindividual differences between hepatocyte preparations and their potential impact on chemical profiles.Cell morphology and integrity were evaluated using phase-contrast microscopy as an indicator of hepatocyte cell health (Tyson & Green, 1987). Cultures for each treatment group (i.e., media, vehicle [0.2% DMSO], positive control inducers [multiple concentrations], and the ToxCast chemicals [multiple concentrations]) were observed and cell morphology was assessed relative to vehicle control cultures at each harvest time point (0, 6, 24, or 48 h). […] Images were evaluated at the conclusion of the study to assess changes in cell integrity and account for the effects of chemical exposure on uncharacteristic changes in concentration-dependent gene expression profiles. The results from these determinations of apparent cytotoxicity were annotated (yes/no) alongside the corresponding qNPA data for reference.At the conclusion of each treatment period, hepatocyte cultures (96-well) were washed with 1 volume of HBSS, lysed by addition of 25 ul ArrayPlate lysis buffer (HTG, Tucson, AZ), and 70 ul/well of Denaturation Oil, denatured by incubation at 95C for 10 min, and frozen at approximately -70C until analysis by nuclease protection assay (qNPA) (Roberts et al., 2007). For qNPA analysis, cell lysates were thawed at 50C for approximately 30 min, qNPA probes were added, and samples were incubated at 95C for 10 min to begin the detection process by denaturing the target RNA, dissociating the duplexes and secondary structure hybridization. At the conclusion of the hybridization period, S1 nuclease reagent was added to each sample to digest all nonprotected nucleotides at 50C for 60-90 min. […]
SMILES,AC50,outcome
CCCC1COC(Cn2cncn2)(c2ccc(Cl)cc2Cl)O1 (stereo not given),6.46 µM (active),
CCOC(=O)C(Cl)Cc1cc(-n2nc(C)n(C(F)F)c2=O)c(F)cc1Cl (stereo not given),0.39 µM (active),
CC1=C(C(=O)Nc2ccccc2)SCCO1,20 µM (active),
O=C(O)COc1nc(Cl)c(Cl)cc1Cl,,inactive
COc1nc(C)nc(NC(=O)NS(=O)(=O)c2ccccc2CCC(F)(F)F)n1,20 µM (active),inactive
Cc1cc(Cl)ccc1OCC(=O)O,,inactive
CCCCNC(=O)OCC#CI,,inactive
N#Cc1nn(-c2c(Cl)cc(C(F)(F)F)cc2Cl)c(N)c1S(=O)C(F)(F)F (stereo not given),,inactive
COC(=O)C(C)Oc1ccc(Oc2ccc(Cl)cc2Cl)cc1 (stereo not given),,inactive
C#CCOS(=O)OC1CCCCC1Oc1ccc(C(C)(C)C)cc1 (stereo not given),20 µM (active),
CC(C)Oc1cc(-n2nc(C(C)(C)C)oc2=O)c(Cl)cc1Cl,4.05 µM (active),
COC(=O)c1ccccc1C(=O)OC,,inactive
CCNc1nc(Cl)nc(NCC)n1,5.56 µM (active),
CCc1nn(C)c(C(=O)NCc2ccc(C(C)(C)C)cc2)c1Cl,7.44 µM (active),
COP(N)(=O)SC (stereo not given),,inactive
CN(C)C(=S)SSC(=S)N(C)C,35 µM (active),
C=CCC1=C(C)C(OC(=O)C2C(C=C(C)C)C2(C)C)CC1=O (stereo not given),,inactive
N#CC(CCc1ccc(Cl)cc1)(Cn1cncn1)c1ccccc1 (stereo not given),2.64 µM (active),
N#Cc1cc(Br)c(O)c(Br)c1,20 µM (active),

SMILES,AC50,outcome
CNC(=S)S,,inactive
O=C(Nc1ccccc1)Nc1ccnc(Cl)c1,10.4 µM (active),
C=CCC1=C(C)[C@@H](OC(=O)[C@@H]2[C@@H](C=C(C)C)C2(C)C)CC1=O,,inactive
CS/C(C)=N/OC(=O)N(C)SN(C)C(=O)O/N=C(\C)SC,,inactive
COc1nc(NC(C)C)nc(NC(C)C)n1,3.47 µM (active),
Oc1ccccc1-c1ccccc1,35.9 µM (active),
OC(c1ccc(Cl)cc1)(c1cncnc1)c1ccccc1Cl (stereo not given),7.86 µM (active),
Cc1c(F)c(F)c(COC(=O)C2C(/C=C(\Cl)C(F)(F)F)C2(C)C)c(F)c1F (stereo not given),,inactive
COc1ccc(C(c2ccc(OC)cc2)C(Cl)(Cl)Cl)cc1,,inactive
CC1COC(Cn2cncn2)(c2ccc(Oc3ccc(Cl)cc3)cc2Cl)O1 (stereo not given),1.94 µM (active),
CCOP(=S)(OCC)SCn1c(=O)oc2cc(Cl)ccc21,5.28 µM (active),
CCCCOC(=O)c1ccccc1C(=O)OCCCC,4.22 µM (active),inactive
COP(=S)(OC)Oc1nc(Cl)c(Cl)cc1Cl,3.97 µM (active),
CCCN(CCC)c1c([N+](=O)[O-])cc(S(N)(=O)=O)cc1[N+](=O)[O-],4.81 µM (active),
Cc1ccc(-c2c(Cl)nc(C#N)n2S(=O)(=O)N(C)C)cc1,8.2 µM (active),
CC(C)(C)c1ccc(CSc2cnn(C(C)(C)C)c(=O)c2Cl)cc1,20 µM (active),
CCCCC(CC)COC(=O)c1ccccc1C(=O)OCC(CC)CCCC (stereo not given),,inactive
COc1cnc(OC)n2nc(NS(=O)(=O)c3c(OCC(F)F)cccc3C(F)(F)F)nc12,,inactive
CCOC(=O)CC(SP(=S)(OC)OC)C(=O)OCC (stereo not given),,inactive
